Only some compounds are listed: those with a hit (about 5.5% of all), similar ones and a draw of the others.
RORgamma inh: qHTS for inhibitors of ROR gamma transcriptional activity; Drosophila S2 Gal4-RORgamma UAS-luciferase reporter, 20 h; Potency, µM (highest dose often 53.6 µM), usual class: inhibitors; actives 5.4% (n = 310,000); also: nearly all actives have a fitted effect of over 60% in size
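Stable Schneider cell line, Gal4 DNA-binding domain fused to ROR gamma, UAS-luciferase. Cmpd 1 hr RT → CuSO4 700 uM final → 20 hr RT → luciferase reagent 10 min → luminescence.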
VP16 counter: VP16 counterscreen qHTS for inhibitors of ROR gamma transcriptional activity. actives 3.5% (n = 310,000). Potency, µM (series often up to 53.6 µM), most hits filed as inhibitors. Drosophila S2 Gal4-VP16 UAS-luciferase, luminescence, 20 h;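 also: Gal4-VP16 expression switched on by copper sulfate through the metallothionein promoter; nearly all actives have a fitted effect of over 50% in size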
CtBP-E1A inh: qHTS Assay for Inhibitors of the CtBP/E1A Interaction | CtBP / adenovirus E1A interaction (AlphaScreen) | AlphaScreen GST-E1A/His-CtBP binding, 1536-well; active compounds read low | activity change, % (concentration not given with the values) | actives 0.49% (n = 340,000); in the data active = activity change below about -65%; inconclusive = mostly about -30% to -63%
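Homogeneous bead-based format: GST-tagged E1A captured on glutathione donor beads, His-tagged CtBP on nickel acceptor beads; compounds precede bead addition by 2 h at 37 °C.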
Six1-Eya2 blk: qHTS Assay for Inhibitors of the Six1/Eya2 Interaction; AlphaScreen GST-Six1/His-Eya2 binding, biochemical; active compounds read low; activity change, % (no concentration beside the values); actives 0.56% (n = 360,000); Homeobox protein SIX1 (Homo sapiens) + Protein phosphatase EYA2 (Homo sapiens), …; in the data active = activity change below about -65%; inconclusive = mostly about -30% to -63%
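Homogeneous AlphaScreen proximity assay pairing GST-Six1 with His-tagged Eya2 (added as 5X mix: 250 nM and 500 nM) in 50 mM Tris pH 8.0, 300 mM NaCl, 1 mM TCEP. Glutathione donor and nickel acceptor beads; 1 h, 37 °C, dark.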
CBFb-RUNX1 inh: qHTS Assay for Compounds Blocking the Interaction Between CBF-beta and RUNX1 for the Treatment of Acute Myeloid Leukemia | Runt-related transcription factor 1 (Homo sapiens) + Core-binding factor subunit beta … | AlphaScreen CBFb-His/RUNX1-biotin binding, biochemical | Potency, µM (top dose mostly 59.8 µM), usual class: inhibitors | 230,000 tested, under 10 active | AID 1477, 2009
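AlphaScreen proximity signal reports loss of binding between His-tagged CBF-beta and biotin-labelled RUNX1, each at 30 nM. Proteins are pre-associated for 20 minutes, compounds added for 15 minutes, then beads for 90 minutes, all at ambient temperature.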
MBNL1-CUG inh: qHTS Assay for Inhibitors of MBNL1-poly(CUG) RNA binding | Muscleblind-like protein 1 (Homo sapiens), Q9NR56 | TR-FRET MBNL1-His/biotin-(CUG)12 binding, 665/545 ratio | Potency, µM (titrated, usually from 57.5 µM), hits mostly inhibitors | actives 0.036% (n = 280,000); active = well fitted inhibition curve with a large enough effect in the signal ratio, with a control signal flat, not every such curve was filed as active; inconclusive = small, poorly fitted or top-dose-only effect, or effect the other way, or a change in a side signal; inactive = no such curve, though single readings can be large or run the other way; the % refers to the signal ratio
Target sequence (Q9NR56 whole entry, looked up): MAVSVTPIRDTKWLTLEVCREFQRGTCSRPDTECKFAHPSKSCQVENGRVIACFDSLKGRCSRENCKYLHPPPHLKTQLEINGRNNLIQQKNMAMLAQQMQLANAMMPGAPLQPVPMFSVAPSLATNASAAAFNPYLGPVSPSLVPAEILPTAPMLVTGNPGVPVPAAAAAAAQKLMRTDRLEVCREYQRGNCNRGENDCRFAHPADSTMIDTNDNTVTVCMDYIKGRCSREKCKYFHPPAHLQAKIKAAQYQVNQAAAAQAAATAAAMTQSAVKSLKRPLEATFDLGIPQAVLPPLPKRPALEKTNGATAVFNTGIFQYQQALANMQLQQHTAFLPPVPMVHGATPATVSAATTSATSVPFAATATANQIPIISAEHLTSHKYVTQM
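TR-FRET between His-tagged MBNL1 and biotin-(CUG)12 RNA, detected with Tb anti-His antibody (0.055 ng/ul) and streptavidin-XL665 (5 nM), 60 min at room temperature. Compounds titrated 92 nM to 58 uM; 665/545 nm ratio normalized to buffer and complex controls.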
Hits are given with their value; – = inactive; ? = inconclusive; · = no result given; ! = not confirmed by another sample; [ ] = dose if it differs, or a comment. Unless noted, calls follow the shape of the dose curve; as a rule, active = well fitted curve in the direction sought with a large enough effect; inconclusive = small, poorly fitted or top-dose-only effect, or another doubt; inactive = no such curve, though single readings can be large; an effect the other way counts as inactive or inconclusive.

SMILES | RORgamma inh | VP16 counter | CtBP-E1A inh | Six1-Eya2 blk | CBFb-RUNX1 inh | MBNL1-CUG inh
O=C(c1cccc(Cl)c1)c1nn(-c2ccccc2)c(=O)cc1C(F)(F)F | ? | – | -73 | ? | – | ?
O=[N+]([O-])c1ccc(Nc2nc(N/N=C/c3cccc(F)c3)nc(N3CCCC3)n2)cc1 | ? | – | – | – | – | –
C/C(=N\NC(=O)CCCNc1ccc(C)cc1)c1ccccn1 | 2.2µM | 13µM | ? | ? | – | –[11.5 µM]
C=CCNC(=S)NNc1nc2sc3c(c2c(=O)[nH]1)CC(C)(C)OC3 | 5.6µM | 10µM | – | – | · | –
COc1ccc(-n2c(COc3ccc(C)cc3)nnc2SCC(N)=O)cc1 | 11µM | – | – | – | – | –
COc1ccc(C2CC(c3ccccc3)=NN2c2ccc(/C=N/NC(=O)c3ccncc3)cc2)cc1 (configuration not stated) | 3.16µM | 7.08µM | – | – | ? | –
Cc1ccc(N=Nc2c(C)[nH]n(C(N)=S)c2=O)cc1C | 0.22µM | 1.1µM | – | – | – | ?
Cc1c(O)nc(SC2CC(=O)N(c3cc(Cl)cc(Cl)c3)C2=O)[nH]c1=O (configuration not stated) | · | · | – | – | · | ·
Cc1ccc(NC(=O)c2ccc(Nc3c([N+](=O)[O-])cc([N+](=O)[O-])cc3[N+](=O)[O-])cc2)cc1 | ? | 1.26µM | ? | ? | – | ?
O=C(N/N=C/C=C\c1ccccc1)c1cnccn1 | – | – | – | – | – | –
Cc1ccc(-n2nnc(-c3nccs3)n2)cc1 | 4µM | 5.6µM | – | – | – | –
Cc1ccc(S(=O)(=O)/N=C2\C=C(NS(=O)(=O)c3ccccc3)C(=O)c3ccccc32)c(C)c1 | · | · | – | – | · | ·
CCCn1c(-c2ccc(F)cc2)nc2c(NCCCN3CCCCC3C)nc(C)nc21 (configuration not stated) | – | – | · | · | – | ·
O=C(Nc1nnc(-c2ccc(Cl)cc2)o1)c1nc2ccccc2s1 | 4.5µM | 4.5µM | – | – | – | –
COC(=O)NC(c1cccs1)C(C(C)=O)C(=O)OC (configuration not stated) | –[10 µM] | –[10 µM] | · | · | –[13.1 µM] | ·
Cc1noc(C)c1NC(=O)N(C)C[C@H]1Oc2ccc(NS(=O)(=O)c3ccc(F)cc3)cc2C(=O)N([C@H](C)CO)C[C@@H]1C | · | · | – | – | · | ·
Cn1cc(/C=C2\SC(=O)NC2=S)c2ccccc21 | 2.5µM | 6.3µM | – | – | – | –
COc1cccc(C(=O)O/N=C(\N)c2ccccn2)c1 | ? | 14.1µM | · | – | · | –
CCOC(=O)c1ccc(N2CN(CCc3ccccc3)CNC2=S)cc1 | ? | ? | – | – | – | –
O=C(CCN1C(=O)c2ccccc2C1=O)NC(=S)Nc1ccccc1 | 12.6µM | ? | – | – | – | –
Cc1ccc(C)c(NC(=O)C2CC(O)CN2C(=O)Oc2ccccc2)c1 (configuration not stated) | – | – | – | – | · | –
CC(C)CC(=O)NC(=S)Nc1nc(-c2ccccc2)cs1 | 6.3µM | 5.6µM | – | – | – | –
O=C(CCCN1C(=O)/C(=C/c2ccccc2Cl)SC1=S)N1CCOCC1 | ? | ? | – | – | · | –
CC(=O)Nc1ccc(SCC(=O)c2cc(C)n(Cc3cccs3)c2C)cc1 | – | ? | – | – | – | –
COc1ccccc1N(Cc1ccccc1)S(=O)(=O)c1cccc(C(=O)NCC2CCCO2)c1 (configuration not stated) | · | · | – | – | · | ·
O=C(NC(=S)Nc1ccccc1Br)C1CCCC1 | 3.2µM | 7.1µM | – | – | · | –
Cc1nc2ccccc2c(=O)n1NC(=O)/C=C/c1ccc(Br)cc1 | – | – | -65 | – | – | ·
Cc1cc(C(=O)c2ccccc2)nc2ccccc12 | – | – | – | – | – | –
CN1CCN(CCCN2c3ccccc3Sc3ccc(Cl)cc32)CC1 | 2.82µM! | ? | ? | – | – | –
COc1cccc(CNC(=O)CCC2CCCN(C/C=C/c3ccccc3OC)C2)c1 (configuration not stated) | – | – | – | – | – | –
